Data on 49 compounds can be found in ChEMBL document CHEMBL3988442, “University of Dundee, Small-Polar-MMV Screening Library” (2021).

Hit rate of the full screen: of about 48,000 compounds, about 13,000 (27%) showed an effect of 50% or more. Some of the results follow.

For the assay, the system named is Wolbachia pipientis. Description: Anti-Wolbachia Cell-Based Screen. The assay is classed as functional. Also noted: scale not given: in the data most compounds retested in dose-response had high values. Conditions: 5 µM.
Consider `OCc1cc2ccccc2nc1NCC1CCN(CC(F)(F)F)C1` (centres undefined), for which the “Percent Effect” value was -4.701%.

Consider `Cc1[nH]nc(CCC(=O)N2CCOC(CCc3ccccc3)C2)c1C` (centres undefined), for which the “Percent Effect” value was -1.139%.

Regarding `O=C1O[C@@H]2CN(Cc3cccc(F)c3)C[C@@H]2N1CCCN1CCOCC1`, the “Percent Effect” value was 11.87%.

Turning to `COc1ccc(OCCN(C)C(=O)c2ccc(OC)cc2O)cc1`, the “Percent Effect” value is reported as 93.52%.

On to `CCn1c(C)nnc1CN(C)C1CCN(CCCOC)C1` (centres undefined), for which the “Percent Effect” value was found to be 0.6511%.

Turning to `COc1cccc(OCC2CCCN(C3CCN(C(C)=O)CC3)C2)c1` (centres undefined), the “Percent Effect” value is listed as -9.945%.

`CC1(C)CN(C(=O)c2ncc(F)cc2F)CCC1(O)CN1CCOCC1` (centres undefined): the “Percent Effect” value is -6.83%.

Regarding `COc1ccc(-n2ccc(C(=O)NCCN3CCC(C)CC3)n2)cc1`, the “Percent Effect” value turned out to be 99.65%.

Turning to `O=C(Cc1ccccc1)NC[C@H]1Cn2ccnc2CO1`, the “Percent Effect” value is reported as -7.774%.

As for `Cc1csc(S(=O)(=O)N2CCN(C)C3(CCC(=O)N(C)CC3)C2)c1` (centres undefined), the “Percent Effect” value is reported as -20.06%.

As to `CC1CCN(C(=O)CN(Cc2ccco2)C2CC2)CC1`, the “Percent Effect” value was determined as 16.65%.

For the compound `CCOCn1cc(NC(=O)C2CCN(S(C)(=O)=O)CC2)cn1`, the “Percent Effect” value was 105.1%.

`Cn1cc(CN2C[C@H](N3CCOCC3)[C@@H]3OCCC[C@@H]32)cn1.O=C(O)C(F)(F)F.O=C(O)C(F)(F)F`: the “Percent Effect” value was 9.025%.

With `COc1cccc2c1OCC(NCCc1cnn(-c3ccccc3)c1)C2` (centres undefined), the “Percent Effect” value is given as -5.519%.

As to `NC(=O)NC(CC(=O)N1CCc2sccc2C1)c1ccccc1F` (centres undefined), the “Percent Effect” value is 105.1%.

On to `CN(C)c1cc(CNC(=O)Nc2nccs2)ccn1`, for which the “Percent Effect” value is 125%.

Turning to `O=C1NCCCC12CCN(S(=O)(=O)N1CCOCC1)C2` (centres undefined), the “Percent Effect” value worked out at -15.95%.

On to `O=C(c1ccc(F)cc1F)N1C[C@H]2CC[C@@H]1CN(Cc1ccccc1)C2`, for which the “Percent Effect” value was -4.594%.

`CCOC(=O)N1CCN(c2nc(NC3CC3)c3ccccc3n2)CC1.Cl`: the “Percent Effect” value was 12.46%.

With `Cc1cc(C)n(C2CCCN(C(=O)c3c(C)c(C)n[nH]c3=O)C2)n1` (centres undefined), the “Percent Effect” value is recorded as -2.25%.

As to `COc1ccc(C(=O)N2CCO[C@H]3[C@H](OCC4CC4)CC[C@@H]32)cc1F`, the “Percent Effect” value was -4.788%.

`CNc1cccc(C2CCN(C(=O)c3cccnc3)CC2)n1`: the “Percent Effect” value is given as 107.8%.

`Cc1cc(C[S+]([O-])CC(=O)NCc2cccs2)no1` (centres undefined): the “Percent Effect” value is reported as -0.248%.

Turning to `COC(=O)c1ccc(S(=O)(=O)N(C)CC(N)=O)c(Cl)c1`, the “Percent Effect” value is -3.285%.

Regarding `CCn1cnnc1CCNC(=O)C1COc2ccc(OC)cc2C1` (centres undefined), the “Percent Effect” value is reported as 0.6591%.

As for `Cc1nc(N2CCN(C(=O)c3cccs3)CC2)cc(-n2cccc2)n1`, the “Percent Effect” value is reported as 0.4402%.

Regarding `CCCn1cc(NC(=O)Nc2ccc(F)c(C(=O)NC)c2)cn1`, the “Percent Effect” value was found to be 109.9%.

`O=C(c1ccsc1)N1CCc2c(CNc3nccs3)n[nH]c2C1`: the “Percent Effect” value is recorded as -7.215%.

As for `O=C(COc1ccc(Cl)cc1)N1CCN(c2cnccn2)CC1`, the “Percent Effect” value was determined as 138.2%.

As to `CN(CCOc1ccccc1F)S(=O)(=O)CC1CCOCC1`, the “Percent Effect” value was 2.029%.

Turning to `CS(=O)(=O)Cc1ccc(CNc2ncc(C#N)cc2Cl)cc1`, the “Percent Effect” value is given as -4.102%.

As to `Cc1nc(C)c(CC(=O)NCc2ccccc2F)s1`, the “Percent Effect” value is reported as 8.727%.

With `O[C@@H]1CN(Cc2cccnc2)C[C@H]1Oc1ccccc1`, the “Percent Effect” value was determined as 103.4%.

Turning to `CN(Cc1csc(-c2ccccc2)n1)C(=O)CCNS(C)(=O)=O`, the “Percent Effect” value turned out to be -10.81%.

Consider `O=C(CC1CC1)N1CCCC2(CCC(=O)N2CC2CC2)CC1` (centres undefined), for which the “Percent Effect” value was found to be 113.9%.

As for `Cc1ccnc(N2Cc3cnn(Cc4ccc(F)cc4)c3C2)n1`, the “Percent Effect” value was -9.844%.

On to `c1cnc(-c2cnc(N3CCSCC3)nc2C2CCCO2)cn1` (centres undefined), for which the “Percent Effect” value is on record as -3.576%.

In the case of `CCCc1nnc(NC(=O)NC(C)Cn2cccn2)s1` (centres undefined), the “Percent Effect” value is given as 106.7%.

Turning to `Nc1cc2c(nn1)CCN(C(=O)c1ccc(Oc3cccnc3)cc1)C2`, the “Percent Effect” value is 5.491%.

In the case of `CN(C)CC(=O)N1Cc2cc(-c3cc[nH]n3)ccc2C1c1cnco1` (centres undefined), the “Percent Effect” value was -12.12%.

Consider `Cc1cc(OC(F)F)c(C(=O)NCC(O)c2cccc(F)c2)s1` (centres undefined), for which the “Percent Effect” value was -16.7%.

As to `O=C(NCCc1cccs1)NCC(O)c1cccc(F)c1` (centres undefined), the “Percent Effect” value was found to be 94.53%.

Consider `Cc1ccccc1-c1cncc(C2CCN(C(C)C)CC2)n1`, for which the “Percent Effect” value is recorded as -0.08562%.

As for `CC(C)c1cc(N2CCN(c3ccc(O)cc3)CC2)n2nccc2n1`, the “Percent Effect” value was -10.08%.

In the case of `CCc1nc2n(n1)CC(NCCc1cccs1)CC2` (centres undefined), the “Percent Effect” value is -19.61%.

Consider `CN1CCCN(C(=O)c2nc3c(n2C)CCN(c2ncccn2)C3)CC1`, for which the “Percent Effect” value was 6.305%.

`CO[C@H]1C[C@@H](O)C12CCN(Cc1nc(C(F)(F)F)no1)CC2`: the “Percent Effect” value is 107.1%.

In the case of `COCC(=O)N1CCc2nc(C)nc(NC(C)C)c2CC1`, the “Percent Effect” value is on record as 69.97%.

For `CCc1c(C(=O)N2CC[C@H](N3CCOCC3)[C@H](CCCO)C2)csc1C`, the “Percent Effect” value was -10.58%.
